# The supplement of paper PMC6555819
# How the values were obtained:
# Assay in all cases: PBM binding z-score (relative to random genomic background probes); higher = stronger binding; sequences stand for … in GC…GCGATTGACAGCGTAGAATGAAGG
# [1] = system: FXR:RXRa (NR concentration 270 nM, RXRa partner concentration 90 nM)
# Outline: (§1)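 Custom Agilent 4×180K protein-binding microarrays carried double-stranded probes, each with a 34-nt variable region. These regions held direct-repeat seeds, single-nucleotide variants, half-site ablations and random human genomic background sequences. Ligand-free nuclear receptor dimers were incubated on the arrays for 1 h, antibodies against each partner (one per run) detected binding, and scanned fluorescence was regression-normalized. Binding z-scores take the random background probes as reference.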
# [2] = system: LXRa:RXRa (NR concentration 270 nM, RXRa partner concentration 90 nM)
# Outline: as §1
# [3] = system: LXRa homodimer (NR concentration 270 nM)
# Outline: as §1
# [4] = system: LXRb:RXRa (NR concentration 270 nM, RXRa partner concentration 90 nM)
# Outline: as §1
# [5] = system: LXRb homodimer (NR concentration 270 nM)
# Outline: as §1
# [6] = system: PPARa:RXRa (NR concentration 270 nM, RXRa partner concentration 90 nM)
# Outline: as §1
# [7] = system: PPARg:RXRa (NR concentration 180 nM, RXRa partner concentration 90 nM)
# Outline: as §1
# [8] = system: PPARg:RXRa 270nM:90nM, anti-RXR (NR concentration 270 nM, RXRa partner concentration 90 nM)
# Outline: as §1
# [9] = system: PPARg:RXRa 30nM:10nM, anti-RXR (NR concentration 30 nM, RXRa partner concentration 10 nM)
# Outline: as §1
# [10] = system: PPARg:RXRa 90nM:30nM, anti-RXR (NR concentration 90 nM, RXRa partner concentration 30 nM)
# Outline: as §1
# [11] = system: PPARg:RXRa DBDmut IVT, anti-RXR (DBD mutation: RXRa K156A/R161A, NR concentration 270 nM, RXRa partner concentration 90 nM)
# Outline: as §1
# [12] = system: PPARg:RXRa IVT, anti-PPARg (NR concentration 270 nM, RXRa partner concentration 90 nM)
# Outline: as §1
# [13] = system: PPARg DBDmut IVT, anti-PPARg (DBD mutation: PPARg1 K132A/R137A, NR concentration 270 nM)
# Outline: as §1
# [14] = system: PPARg homodimer (NR concentration 180 nM)
# Outline: as §1
# [15] = system: PXR:RXRa (NR concentration 270 nM, RXRa partner concentration 90 nM)
# Outline: as §1
# [16] = system: PXR homodimer (NR concentration 270 nM)
# Outline: as §1
# [17] = system: RARa:RXR (NR concentration 270 nM, RXRa partner concentration 90 nM)
# Outline: as §1
# [18] = system: RARa homodimer (NR concentration 270 nM)
# Outline: as §1
# [19] = system: RARb:RXRa (NR concentration 270 nM, RXRa partner concentration 90 nM)
# Outline: as §1
# [20] = system: PPARg DBDmut:RXRa IVT, anti-PPARg (DBD mutation: PPARg1 K132A/R137A, NR concentration 270 nM, RXRa partner concentration 90 nM)
# Outline: as §1
Sequence,PBM binding z-score [1],PBM binding z-score [2],PBM binding z-score [3],PBM binding z-score [4],PBM binding z-score [5],PBM binding z-score [6],PBM binding z-score [7],PBM binding z-score [8],PBM binding z-score [9],PBM binding z-score [10],PBM binding z-score [11],PBM binding z-score [12],PBM binding z-score [13],PBM binding z-score [14],PBM binding z-score [15],PBM binding z-score [16],PBM binding z-score [17],PBM binding z-score [18],PBM binding z-score [19],PBM binding z-score [20]
CGAACTAGATCACCAGGACAGTGAAGAGGTTGGA,-0.196,-0.468,-0.072,-0.702,-0.495,-0.082,0.66,-0.0755,-0.0214,-0.286,3.19,1.58,-0.163,0.192,-0.455,-0.0713,-0.108,-0.196,-0.0219,
CGTCCAAGGTCAATTCTAGGTCAGTGAAAGCATT,6.85,5.63,3.88,4.73,2.2,5.01,,4.59,1.17,3.25,3.48,4.72,0.0326,7.64,4.96,1.82,6.11,1.9,5.19,0.615
ATATGTAGGTTAGGGTCATTCTGAAAGTAGGGAA,4.59,3.97,1.34,4.53,1.8,5.46,7.45,6.24,3.83,5.9,6.26,6.44,1.97,2.88,4.18,1.87,,1.91,3.35,
CGAAATAGGTCAAAGGACAGTGAAAGGCGACGTA,6.11,4.45,0.474,3.47,0.71,5.96,9.28,8.26,7.99,8.72,7.36,7.35,0.994,2.41,2.34,-0.0747,3.92,0.491,4.49,
ACATGTAGGTTAGGGTCATTCAGAAAGTAGGGAA,5.38,4.23,1.48,4.58,1.99,5.48,6.68,5.77,3.37,5.57,5.77,5.83,3.59,3.84,4.47,2.63,5.07,1.97,3.61,
ATATCTAGGTAAAAGTTCAGTGAATCCCGAGGAT,0.694,1.43,1.24,1.15,0.657,5.76,,9.29,9.08,10.4,6,6.34,1.42,1.87,2.33,1.9,1.6,1.5,2.56,1.91
CGAACTAGGTTAAAGGACAGTGAAAGGCGACGTA,-0.0523,0.122,-0.254,0.129,-0.736,3.82,7.8,7.53,7.49,8.79,6.46,6.45,0.461,1.11,-0.281,-0.159,0.0562,-0.221,1.72,
CAAACTAGGTCAAAGGTCAAAGACGAGCCAACCA,8.68,7.43,5.15,7.3,2.82,7.71,,11.5,15.4,14.3,8.8,9.63,7.03,8.08,7.17,1.87,9.19,4.59,5.96,6.19
